PubChem BioAssay (NCATS)
Inconclusive results are not listed. Where a call stands in place of a potency, no number is given. The source made the active and inactive calls. The call rests on the fitted dose curve; in most records, active means well fitted inhibition curve with a large enough effect; inconclusive means small, poorly fitted or top-dose-only effect; inactive means flat fitted curve, though single readings scatter.

These molecules were tested against Calcium and integrin-binding protein 1 (Homo sapiens) (UniProt Q99828) (assay: Primary qHTS for Identification of Calcium Integrin Binding Protein 1 (CIB1) Competitor (AID 1508620;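 further: GST tagged CIB1 binding a fluorescein labelled alphaIIb integrin peptide tracer; top concentration of the series differs between compounds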)). Conditions: CIB1-GST / FITC-alphaIIb peptide fluorescence polarization; series mostly up to 114 µM.
Chain of Calcium and integrin-binding protein 1 (Homo sapiens) (Q99828 whole entry, looked up): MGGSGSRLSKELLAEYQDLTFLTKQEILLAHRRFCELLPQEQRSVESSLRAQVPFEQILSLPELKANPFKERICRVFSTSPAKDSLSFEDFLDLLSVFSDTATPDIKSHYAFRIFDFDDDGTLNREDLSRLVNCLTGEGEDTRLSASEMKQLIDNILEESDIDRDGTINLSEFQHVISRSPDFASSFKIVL
How it was run: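 CIB1-GST (1 uM final) and compound incubated 15 min at room temperature before adding FITC-alphaIIb peptide tracer (100 nM final). Competition for binding read by fluorescence polarization (ex 480, em 540) after another 15 min at room temperature.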
With CN(Cc1ccc(-c2ccccc2)cc1)c1nc(-c2ccccc2C(F)(F)F)nc2ccccc12 the Potency was “inactive”. With O=C(Cc1ccc2ccccc2c1)Nc1nnc(-c2ccncc2)s1 the Potency was “inactive”. CC(C)(C)Nc1nc(C#N)nc(Nc2ccccc2)n1 was tested, and the Potency was “inactive”. Cc1ccc(NC(=O)CSc2nnc(-c3cccc([S+](=O)([O-])N4CCCC4)c3)n2-c2ccccc2)cc1 was tested, and the Potency was “inactive”. COc1ccccc1-c1nnc2n1N=C(c1ccc(OC(F)F)c(OCC3CC3)c1)CS2 was tested, and the Potency was “inactive”. With CCC(=O)Nc1ccc(OCc2cc(C3Nc4ccccc4C(=O)N3Cc3ccccc3)ccc2OC)cc1 (centres undefined) the Potency was “inactive”. With Cc1nnc(-c2ccccc2[N+](=O)[O-])n1CCCn1ccnc1 the Potency was “inactive”. For Cn1nnnc1Sc1ncnc2scc(-c3cc4ccccc4o3)c12, the Potency was “inactive”. For Brc1ccc(-c2ccc(C3Nc4cccc5cccc(c45)N3)o2)cc1, the Potency was “inactive”. For Fc1cccc(CNc2ncnc3ccc(-c4ccoc4)cc23)c1, the Potency was “inactive”. In the case of O=C(O)CCCCCNC(=O)CSc1nnc(-c2ccc([S+](=O)([O-])N3CCCC3)cc2)n1-c1ccccc1, the Potency is reported as “inactive”. O=S(=O)(c1ccc(C(F)(F)F)cc1)N1CCN(S(=O)(=O)c2ccc3c(c2)OCCO3)CC1 was tested, and the Potency was “inactive”. For CCOc1ccc(CCNC(=O)CN(C)C)cc1OCC, the Potency was “inactive”. For c1cncc(-c2ccc(CNc3nc(-n4ccnc4)nc4ccccc34)cc2)c1, the Potency was “inactive”. In the case of CC(=O)Nc1sc2c(c1-c1ccc(C#N)cc1)CCNC2, the Potency is reported as “inactive”. NC(=O)C1CCN(c2nc(-c3ccc(N)cc3)cs2)CC1 was tested, and the Potency was “inactive”. In the case of O=[S+]([O-])(Nc1ccc(-c2nc3ccccc3[nH]2)cc1)c1ccc2c(c1)OCO2, the Potency is reported as “inactive”. With Oc1c(CNc2ccccc2)cc(COCc2ccccc2)c2cccnc12 the Potency was “inactive”. For Cc1cc(C)n2ncc(C(=O)Nc3cccc(C#N)c3)c2n1, the Potency was “inactive”. For CCC1CCC2(C1)N=C(Nc1nc3ccccc3o1)NC1=C2C(=O)CCC1 (centres undefined), the Potency was “inactive”. In the case of N#Cc1nc(Nc2cccc(C(F)(F)F)c2)nc(NC2CCCC2)n1, the Potency is reported as “inactive”. For Cc1ccc(NC(=O)c2cnn3c(C)cc(C)nc23)cc1, the Potency was “inactive”. For O=S(=O)(c1ccc2c(c1)OCCO2)N1CCN(S(=O)(=O)c2cccc[n+]2[O-])CC1, the Potency was “inactive”. Fc1cnc(-c2ccccc2C(F)F)nc1NCc1ccc(-n2ccnn2)cc1 was tested, and the Potency was “inactive”. In the case of O=C(Nc1nnc(-c2ccncc2)s1)Nc1cccc2ccccc12, the Potency is reported as “inactive”. For O=c1c2ccccc2nc2sc(Nc3ccc(Oc4ccccc4)cc3)nn12, the Potency was “inactive”. With CN1C(=O)NC(c2ccccc2Cl)C2=C1CCCC2=O (centres undefined) the Potency was “inactive”. For COCc1nn2c(=O)cc(N3CCNCC3)nc2s1, the Potency was “inactive”. For CCOc1cc2c(cc1OCC)CN(C(=O)c1cc3sccc3n1Cc1ccccc1)CC2, the Potency was “inactive”. COc1ccc(CCNC(=O)Cn2nc(-c3ccc(C)cc3)ccc2=O)cc1OC was tested, and the Potency was “inactive”. Cc1cnc(-c2ccccc2C(C)O)nc1NCC1CCN(c2cccnc2)CC1 (centres undefined) was tested, and the Potency was “inactive”. C/C(=C\c1cccc(C(F)(F)F)c1)C1Nc2cccc3cccc(c23)N1 was tested, and the Potency was “inactive”. With Cc1ccc(NS(=O)(=O)c2cc3c(cc2N2CCC2)NC(=O)CC3)cc1C the Potency was “inactive”. With Cc1ccnc(NC(=S)N2CC3CN(c4cccc(C(F)(F)F)c4)CC3C2)c1 (centres undefined) the Potency was “inactive”. O=C(O)c1ccccc1-c1noc(-c2ccccc2F)n1 was tested, and the Potency was “inactive”. In the case of CCOC(=O)c1ccoc1-c1ccc2ncnc(N(C)Cc3sccc3C)c2c1, the Potency is reported as “inactive”. In the case of O=C(Nc1ccccc1)C1CCN(c2nc(-c3ccc(Br)cc3)cs2)CC1, the Potency is reported as “inactive”. With Cc1cc(C)nc(NC(=S)N2CCN(c3cc(Br)cc(C(F)(F)F)c3)CC2)c1 the Potency was “inactive”. With O=C(NCc1nnc(C(=O)Nc2ccc(C(F)(F)F)cc2Cl)o1)c1ccccc1 the Potency was “inactive”.
